PNC assembly inh – perinucleolar compartment assembly inhibition | PC3M PTB-GFP, PNC prevalence imaging, 16 h; active compounds read low | activity change (PNC), negative = inhibition, % at 10 µM | 3.1% of 140,000 active;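 active = readout at or below -70, meaning at least 70% loss of cells showing the perinucleolar compartment, a nuclear body marking cancer cells; inconclusive = readout between -30 and a set limit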;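 also: plate controls were DMSO wells for no effect and camptothecin positive control wells for full effect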
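Compounds are pinned in duplicate onto adhered PC3M cells stably expressing GFP-tagged PTB and incubated 16 h at 37 C. Cells are then fixed, nuclei stained with Hoechst, and PNC-positive cells counted.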
HPGD inh – inhibitors of human 15-hydroxyprostaglandin dehydrogenase (HPGD); purified HPGD, NADH fluorescence kinetic, PGE2 substrate; Potency, µM, for inactives: at the highest dose activity change, negative = inhibition, actives largely listed as inhibitors; 4.3% of 150,000 active; active = well fitted inhibition curve with a large enough effect, not every such curve was filed as active; inconclusive = small, poorly fitted or top-dose-only effect, or another doubt; inactive = no such curve, though single readings can be large or run the other way; also: potency is read from the fitted curve at half-maximal effect
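NADH formation kinetics: reaction with 30 uM PGE2 and 1 mM NAD+ (final), 20 nM enzyme, Tris-HCl pH 8 with Tween 20, after 15 min compound preincubation at room temperature. Fluorescence change, last versus first of five reads.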
12-hLO inh – 12-hLO (ALOX12) enzyme inhibition | P18054 | purified 12-hLO, xylenol orange hydroperoxide absorbance | Potency, µM (highest dose often 57.1 µM), inactives show at the highest dose activity change, negative = inhibition, hits mostly inhibitors | 0.12% of 150,000 active; also: potency is read from the fitted curve at half-maximal effect; nearly all actives have a fitted effect of over 55% in size
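Purified human 12hLO (150 nM final) was preincubated with compounds for 15 min at room temperature in 25 mM Hepes pH 7.0, 0.01% Triton X-100, then reacted with 40 uM arachidonic acid for 30 min. Hydroperoxide was detected with ferrous iron/xylenol orange.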
ALOX15B inhib – 15-hLO-2 (ALOX15B) enzyme inhibition. purified 15hLO-2, xylenol orange hydroperoxide absorbance. Potency, µM (series often up to 57.1 µM), for the others: at the highest dose activity change, negative = inhibition, most hits filed as inhibitors. 0.56% of 110,000 active. AID 881; also: potency is read from the fitted curve at half-maximal effect; nearly all actives have a fitted effect of over 60% in size
Target sequence (O15296 whole entry, looked up): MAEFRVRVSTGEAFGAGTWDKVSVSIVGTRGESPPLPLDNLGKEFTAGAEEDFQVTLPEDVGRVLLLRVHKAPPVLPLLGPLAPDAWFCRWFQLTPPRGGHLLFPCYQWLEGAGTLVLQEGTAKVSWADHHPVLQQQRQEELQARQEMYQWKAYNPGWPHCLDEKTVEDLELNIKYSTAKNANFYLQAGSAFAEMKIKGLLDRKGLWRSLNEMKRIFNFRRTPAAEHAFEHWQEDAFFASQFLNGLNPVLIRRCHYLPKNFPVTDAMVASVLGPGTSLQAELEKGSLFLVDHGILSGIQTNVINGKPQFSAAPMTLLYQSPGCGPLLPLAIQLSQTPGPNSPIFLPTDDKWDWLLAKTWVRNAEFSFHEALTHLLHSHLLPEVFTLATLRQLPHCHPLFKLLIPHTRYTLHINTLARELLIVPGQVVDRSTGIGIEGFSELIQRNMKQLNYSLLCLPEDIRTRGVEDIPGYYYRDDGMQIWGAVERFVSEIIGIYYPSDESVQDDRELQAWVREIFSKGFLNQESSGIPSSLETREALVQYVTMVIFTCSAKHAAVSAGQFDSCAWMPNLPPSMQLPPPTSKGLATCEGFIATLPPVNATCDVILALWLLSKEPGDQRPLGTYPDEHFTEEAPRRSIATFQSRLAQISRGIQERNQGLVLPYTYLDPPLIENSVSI
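Read-out: hydroperoxide product oxidises ferrous iron, measured as xylenol orange complex via the 573-to-405 nm absorbance ratio after 30 min. Reaction: 50 nM enzyme, 15 min compound preincubation, 45 uM arachidonic acid, 90 min RT, Hepes pH 7.5 with Triton X-100.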
IMPase cell inh – membrane-permeable compound that blocks inositol monophosphatase | P97697 | CHO-M1 cells, IP1 accumulation, HTRF TR-FRET ratio | inhibition (IP1 accumulation), % at 46.1 µM | 120,000 tested, under 10 active; active = well fitted curve in the direction sought with a large enough effect in the signal ratio, not every such curve was filed as active; inconclusive = small, poorly fitted or top-dose-only effect, or a change in a side signal; inactive = no such curve, though single readings can be large or run the other way; the % refers to the signal ratio;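 also: cells stimulated with carbachol in lithium chloride buffer; plate controls were DMSO basal wells for no effect and reference inhibitor wells for full effect; higher means more IMPase inhibition seen as more IP1 and lower FRET ratio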
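Seeded CHO-M1 cells were dosed with compound at up to 46 uM, stimulated with carbachol for 30 min, then lysed in IP-One detection reagents. Higher IP1 lowers the TR-FRET signal.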
IMPase Li inh – cell-permeable IMPase inhibitors with lithium potentiation; AID 1457; Potency, µM (top dose mostly 59.4 µM), without a hit: at the highest dose activity, negative = IMPase inhibition, actives largely listed as inhibitors; CHO-M1 cells, IP1 TR-FRET (IP-One), carbachol + lithium; 0.35% of 210,000 active;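 also: IP1 builds up when IMPase is blocked and the TR-FRET signal falls; potency is read from the fitted curve at half-maximal effect; plate controls were basal vehicle for no effect and high inhibitor control for full effect; nearly all actives have a fitted effect of over 50% in size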
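Concentration–response in CHO-M1 cells, lithium-potentiated; 30 min at 37C. IP1 detected by competitive TR-FRET after 10 min lysis at RT. Hill-fitted AC50.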
Starred values were filed as active, the others as inactive; ? = inconclusive; · = no result given; [ ] = dose if it differs, or a comment. Most compounds without a hit are left out; they make up all but 5.4% or so of the library. Unless noted, calls follow the shape of the dose curve; as a rule, active = well fitted curve in the direction sought with a large enough effect; inconclusive = small, poorly fitted or top-dose-only effect, or another doubt; inactive = no such curve, though single readings can be large; an effect the other way counts as inactive or inconclusive. Unless noted, % is scaled to controls: 0 for no effect and ±100 for the full control effect.

SMILES	PNC assembly inh	HPGD inh	12-hLO inh	ALOX15B inhib	IMPase cell inh	IMPase Li inh
O=[As](O)(O)c1ccc(Cc2ccc([As](=O)(O)O)cc2)cc1	·	3.5µM*	-24%[11.4 µM]	3.2µM*	·	3%
O/N=C/c1c[nH]c2ccccc12	?	7.1µM*	-5%	-1%	-2	26%[38.3 µM]
C[n+]1c(/C=C\c2ccc(O)c3ncccc23)[se]c2ccccc21	·	-11%	-20%[11.4 µM]	19%[11.4 µM]	·	20%
O=C(c1ccc2c(c1)ncn2C1CCCCC1)N1CCC2(CC1)OCCO2	56	7.9µM*	0%	10%	-8	-10%[38.3 µM]
CS(=O)(=O)O[C@H]1CN2CCC1CC2	·	-1%	-4%[11.4 µM]	-6%[11.4 µM]	·	19%
CC(C)c1ccc(N2C(=O)NC(=O)/C(=C/c3cnc(-c4ccccc4)nc3)C2=O)cc1	-26	13µM*	-27%	·	2	7%
O=C(O)C[C@H]1OCC=C2CN3CC[C@]45c6ccccc6N[C@@H]4[C@H]1[C@H]2C[C@H]35	·	-7%	2%[11.4 µM]	4%[11.4 µM]	·	-10%
CCCSC(=O)Cl	·	-8%	2%	-11%	·	10%
CN[C@@H](C)[C@@H](O)c1ccccc1	·	·	?	0.63µM*	-2	·
C=CCN(CC=C)Cc1c[nH]c2ccccc12	-7	-15%	-6%	-7%	-4	2%[38.3 µM]
Cc1ccc(N2C(=O)NC(=O)/C(=C/c3ccc(-c4ccc(C(=O)O)c(Cl)c4)o3)C2=O)cc1	·	·	·	·	·	-29%
Cc1ccc(N2C(=O)NC(=O)/C(=C/c3ccc(OC(=O)c4cccs4)cc3)C2=O)cc1	57	28µM*	-8%	-11%	-3	13%[38.3 µM]
Oc1cc2c(cc1O)[C@H]1c3ccccc3CNC1CC2 (stereo partly specified)	·	6.3µM*	·	·	·	9%
COc1ccc(Nc2ncc(C(=O)N3CCC4(CC3)OCCO4)c3ccccc23)cc1	?	22µM*	2%	-2%	6	33%[38.3 µM]
CCCCCCCCc1[se]c2ccccc2c1[Se]c1ccccc1	·	-16%	1%[0.00818 µM]	-26%[0.0915 µM]	·	4%
O=C(Cn1c2c(c(-c3ccccc3Cl)cc1=O)CCC2)N1CCC2(CC1)OCCO2	-95*	?	-14%	10%	0	5%[38.3 µM]
CC(=O)OC1=CC2=CC[C@H]3[C@H]4CCC(=O)[C@@]4(C)CC(=O)[C@]3(S)[C@]2(C)CC1	·	-4%	-6%[11.4 µM]	-18%[11.4 µM]	·	9%
c1ccc(CCN2CCCCCC2)nc1	·	-14%	-1%[11.4 µM]	4%[11.4 µM]	·	-1%
CN(C)c1ccc2c(c1)N=C(c1ccco1)OP2(=S)N1CCOCC1 (stereo unspecified)	23	18µM*	-6%	-23%	-6	-7%[38.3 µM]
Cc1cc(C)cc(N2C(=O)NC(=O)/C(=C/c3cccn3-c3ccc(Cl)cc3)C2=O)c1	10	4µM*	-3%	·	1	26%
Cc1ccc(OCC(=O)NCCN2CCN(C(=O)COc3ccc(C)cc3)CC2)cc1	-107*	-3%	0%	-2%	7	19%[38.3 µM]
O=C(Oc1ccc(S(=O)(=O)F)cc1F)c1ccccc1Cl	·	-14%	2%[11.4 µM]	0%[11.4 µM]	·	-5%
O=C1/C(=C/c2cc([N+](=O)[O-])ccc2Cl)N2CCC1CC2	-11	-8%	1%	-12%	8	12%[38.3 µM]
C=CC1CC=CCC1 (stereo unspecified)	·	-10%	0%	2%	·	-15%
O=C(O)C(Oc1nc(=S)[nH]c(=S)[nH]1)(c1ccc(Cl)cc1)c1ccc(Cl)cc1	·	-6%	4%[11.4 µM]	-3%[11.4 µM]	·	-6%
SMILES	PNC assembly inh	HPGD inh	12-hLO inh	ALOX15B inhib	IMPase cell inh	IMPase Li inh
CCCCC/C=C\C/C=C\C/C=C\C/C=C\CCCC(=O)N(Cc1ccc(O)c(Cl)c1)Cc1ccc(O)c(Cl)c1	·	-3%	-5%[0.00818 µM]	?	·	10%
Cc1nonc1-c1nc(-c2nonc2N)n[nH]1	-26	14µM*	3%	0%	2	-18%[38.3 µM]
Cc1ccc(-c2cn3c(=S)[nH]nc3s2)cc1	19	28µM*	?	?	5	10%[38.3 µM]
O=c1[nH]c(=O)n([C@H]2C[C@H](O)[C@H](CO)O2)cc1/C=C\Br	·	·	-4%	2%	?	·
Cc1ccc(-n2c(C)cc(/C=C3/C(=O)NC(=O)N(C)C3=O)c2C)cc1	-85*	-2%	-6%	·	·	7%
COc1cccc2c1C(=O)c1c(O)c3c(c(O)c1C2=O)C[C@](O)(/C(C)=N\O)C[C@@H]3O[C@H]1C[C@H](N)[C@@H](O)[C@H](C)O1	·	-7%	0%[11.4 µM]	20%[11.4 µM]	·	13%
C=CCSc1nnc(NC(=O)c2ccc(Cl)nc2)s1	-24	28µM*	-1%	-12%	-9	17%[38.3 µM]
O=C1NC(=O)N(c2ccc(Cl)cc2)C(=O)/C1=C\c1ccc(Sc2nc3ccccc3[nH]2)o1	18	10µM*	-28%	·	·	-14%
Cc1cc(/C=C2\C(=O)NC(=O)N(c3ccc(Cl)cc3)C2=O)c(C)n1-c1sc2c(c1C#N)CCCC2	51	10µM*	-9%	·	10	15%
CN1C[C@@H](CS(=O)(=O)N(C)C)C[C@H]2c3cccc4c3c(cn4C)C[C@@H]21	·	·	-3%	4%	6	·
O=C1/C(=C/c2cc3c(cc2Cl)OCO3)N2CCC1CC2	-3	22µM*	-4%	·	·	11%
COc1ccc2c(c[n+](C)c3c4cc5c(cc4ccc23)OCO5)c1OC	·	?	?	13µM*	22	27%
COc1ccc2c(c1O)-c1cccc3c1[C@H](C2)N(C)CC3	·	·	-2%	14%	3	·
O=c1[nH]c(=O)n(Cc2ccccc2)c(O)c1C=NCCN1CCOCC1	?	32µM*	6%	3%	7	-6%[38.3 µM]
COC(=O)CCCc1[se]c2ccccc2c1I	·	22µM*	0%[0.00818 µM]	-25%[0.0915 µM]	·	20%
O=C(O)/C=C\c1ccc[c]([Sb](=[O])([OH])[OH])c1	·	·	-4%[11.4 µM]	38%[11.4 µM]	·	·
CN1C[C@H](C(=O)N[C@@]2(C)O[C@@]3(O)[C@H]4CCCN4C(=O)[C@@H](Cc4ccccc4)N3C2=O)C=C2c3cccc4[nH]cc(c34)C[C@@H]21	·	-7%	1%[11.4 µM]	-7%[11.4 µM]	·	2%
C/C(=N\N1CCN(C)CC1)c1c(O)[nH]c(=O)[nH]c1=O	-121*	-9%	-3%	·	·	-11%
CC(C)CN(CC(C)C)c1ccc(C=C2C(=O)NC(=S)NC2=O)cc1[N+](=O)[O-]	4	8.9µM*	?	10µM*	5	7%[38.3 µM]
Cc1ccc(N2C(=O)/C(=C/c3ccc(CN(CCC#N)S(C)(=O)=O)o3)C(=O)NC2=S)cc1C	33	14µM*	-27%	·	?	7%[38.3 µM]
COc1cc(/C=C2\C(=O)NC(=O)N(c3ccccc3)C2=O)c([N+](=O)[O-])cc1OC	·	·	·	·	·	1%
CCn1nc(-c2ccccc2)nc2c(=O)n(C)c(=O)nc1-2	-100*	-14%	-6%	·	6	25%

High-throughput results (PubChem)
